High-throughput results from PubChem.
Sampled rows, rich in hits. Any-hit rate of the full collection: about 12%.
JMJD2A Tudor: qHTS Assay for Inhibitors of JMJD2A-Tudor Domain. Lysine-specific demethylase 4A (Homo sapiens), O75164. AlphaScreen JMJD2A-Tudor / H3K4me3 peptide binding. Potency, µM (top dose mostly 114 µM), hits mostly inhibitors. hit rate 4.4% among 390,000; also: nearly all actives have a fitted effect of over 50% in size
HP1b binding inh: HTS for Inhibitors of HP1-beta Chromodomain Interactions with Methylated Histone Tails | Chromobox protein homolog 1 (Homo sapiens), P83916 | AlphaScreen HP1-beta / biotin-H3K9me3 peptide binding | Potency, µM (doses to about 114 µM), actives largely listed as inhibitors | hit rate 0.56% among 390,000; also: nearly all actives have a fitted effect of over 70% in size
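Compound inhibition of the preformed complex between 50 nM HP1-beta and 50 nM biotinylated H3K9me3 peptide was read by AlphaScreen. Buffer was PBS pH 7.4 with 0.01% Tween-20. Incubations ran 30 min at room temperature, with 10 ug/mL donor/acceptor beads.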
BAZ2B block: qHTS Assay for Inhibitors of BAZ2B; Bromodomain adjacent to zinc finger domain protein 2B (Homo sapiens), Q9UIF8; AlphaScreen BAZ2B-H3K14Ac peptide displacement; Potency, µM (titrated, usually from 114 µM), usual class: inhibitors; hit rate 4.4% among 360,000; AID 504333, 2011; also: nearly all actives have a fitted effect of over 60% in size
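Multi-concentration screen (max 110 uM) measuring displacement of acetylated histone H3 peptide from BAZ2B by AlphaScreen, using 50 nM protein, 50 nM peptide and 10 ug/mL streptavidin donor plus Ni-chelate acceptor beads.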
G9a inh: qHTS Assay for Inhibitors of Histone Lysine Methyltransferase G9a | G9a H3K9 monomethylation, AlphaScreen, 2 h | AID 504332, 2011 | Potency, µM (highest dose often 102 µM), usual class: inhibitors | Histone-lysine N-methyltransferase EHMT2 (Homo sapiens), Q96KQ7 | hit rate 8.8% among 350,000; also: nearly all actives have a fitted effect of over 75% in size
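Chemiluminescent proximity detection of H3K9 monomethylation, read after 10 min bead incubation in the dark. Reaction: 20 nM G9a, 500 nM biotin-H3K9 peptide, 20 uM SAM cofactor, 2 h, room temperature, following 15 min enzyme-compound preincubation.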
Sfp inh: qHTS Assay for Inhibitors of Bacillus subtilis Sfp phosphopantetheinyl transferase (PPTase); hit rate 3.5% among 310,000; Biochemical Sfp PPTase activity, qHTS; Potency, µM, actives largely listed as inhibitors;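 also: the enzyme is Sfp with the accession as filed and its product quenches rhodamine fluorescence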
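Buffer: 50 mM Hepes-Na pH 7.6, 10 mM MgCl2, 0.01% Nonidet P-40, 0.01% BSA. Enzyme 15 nM, pre-exposed to compound 15 min; substrates then added and fluorescence change tracked over 30 min.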
Hits are given with their value; – = inactive; ? = inconclusive; · = not tested or not shown; [ ] = another dose, or the depositor's remark. Calls follow the shape of the dose curve; as a rule, active = well fitted curve in the direction sought with a large enough effect; inconclusive = small, poorly fitted or top-dose-only effect, or another doubt; inactive = no such curve, though single readings can be large; an effect the other way counts as inactive or inconclusive.

SMILES | JMJD2A Tudor | HP1b binding inh | BAZ2B block | G9a inh | Sfp inh
Cc1ccc(NCCC(=O)c2cccs2)cc1Cl | – | – | – | – | –
CCOC(=O)C1CCN(S(=O)(=O)c2ccc3c(c2)CCCN3C(C)=O)CC1 | – | – | – | – | –
COc1ccc(/C=C(\C#N)c2nc3ccccc3[nH]2)cc1O | ? | – | – | ? | –
COCCNC(=S)N/N=C(\C)CCc1ccc2c(c1)OCO2 | – | – | – | 50µM | 40µM
CC1CC(C)CN(Cc2nc(N)nc(Nc3ccc4ccccc4c3)n2)C1 (centres undefined) | –[11.4 µM] | – | 50µM | – | –
CSc1ccc(NC(=O)NCCCN2CCC(Cc3ccccc3)CC2)cc1 | ? | – | 40µM | ? | –
CCCCc1nc2cc(C(=O)N3CCCCC3C(=O)OC)ccc2o1 (centres undefined) | 22µM | – | – | – | –
N#Cc1c(NC(=O)C2C3C=CC(C3)C2C(=O)O)sc2c1CCCCC2 (centres undefined) | – | – | ? | ? | –
COc1ccc(C2=Nc3ccccc3NC(c3cccs3)=N2)cc1 | – | – | – | – | ·
Cn1cccc1Cc1nnc(SCC(=O)N2CCCCCC2)n1CCc1ccccc1 | – | – | – | 50.1µM | –
COCC1=Cc2cc3c(cc2C(C(C(=O)OC)C(=O)OC)N1C(=O)OC)OCO3 (centres undefined) | · | · | · | · | –
Cc1cn([C@H]2C[C@H](N=[N+]=[N-])[C@H](CO)O2)c(=O)[nH]c1=O | · | · | · | – | –
O=C1N=C(N2CCOCC2)S/C1=C1\C(=O)N(Cc2ccccc2)c2ccccc21 | – | – | – | – | –
C=CCN(CC=C)c1nc2ccccc2nc1C(C#N)C(=O)OCCOC (centres undefined) | – | – | – | 50.1µM | –
CS(=O)(=O)NCCc1csc2nc(-c3ccccc3)nn12 | – | – | – | – | ·
CC[n+]1c(/C=C/C=C2/N(C)c3ccccc3C2(C)C)sc2ccccc21 | · | · | · | 8.9µM | ·
CCOc1ccc(OCCN2CCCCC2)cc1 | 10µM | – | 56µM | 7.9µM | –
Cn1c(=O)c(-c2ccccc2)nc2cnc(N3CCOCC3)nc21 | · | · | · | –[0.501 µM] | –
CC(C)[C@@H](CO)N(C)S(=O)(=O)c1ccccc1Br | – | – | · | · | ·
Cc1ccccc1OCCNc1cc(N2CCN(CCO)CC2)ccc1[N+](=O)[O-] | ? | ? | 32µM | ? | –
CC(C)OC(=O)C(C)Nc1n[nH]c(=S)[nH]c1=O (centres undefined) | – | – | – | 45µM | –
CC(C)C[C@H](NC(=O)c1[nH]cnc1C(=O)N[C@@H](C)C(=O)OCc1ccccc1)C(=O)OCc1ccccc1 | – | – | · | · | ·
CC1CCCCN1C(=O)c1ccc2c(c1)N(Cc1ccc(F)cc1)C(=O)c1ccccc1S2(=O)=O (centres undefined) | – | – | – | – | ·
COc1cc(NC(=S)NC(=O)c2ccco2)ccc1NC(=O)C(C)C | – | – | – | –[12.7 µM] | ?
CCn1ccnc1CN1CCCC(CO)(Cc2cccc(OC)c2)C1 (centres undefined) | – | – | 89µM | – | –
SMILES | JMJD2A Tudor | HP1b binding inh | BAZ2B block | G9a inh | Sfp inh
O=C(CSc1cccc2cccnc12)OCC(=O)c1ccccc1 | 35µM | – | – | – | –
C=C(C)CC1Nc2ccccc2NC1CC(=C)C (centres undefined) | 79µM | – | 50µM | ? | ?
C=CCc1ccccc1OCC(O)CN1CCN(c2ccc(OC)cc2)CC1 (centres undefined) | 18µM | ? | 50µM | ? | –
Cc1c(NC(=O)c2ccc(COc3ccc4ccccc4c3)o2)c(=O)n(-c2ccccc2)n1C | – | – | 50.1µM | ? | –
CCOC(=O)c1c(NC(=O)c2cccs2)sc(C(=O)N(C)C)c1C | – | – | – | ? | ?
Cc1cnc(C(=O)OCC(=O)NC(=O)c2ccccc2)cn1 | – | – | ? | 45µM | ·
COc1ccccc1N(Cc1ccccc1)S(=O)(=O)c1cccc(C(=O)Nc2cc(C)ccn2)c1 | – | – | – | – | –
Cc1sc(NC(=O)C2CCCCC2C(=O)O)c(C(N)=O)c1-c1ccc(C(C)(C)C)cc1 (centres undefined) | – | – | ? | · | 79µM
CC(=O)c1ccc(N2CCN(C(=O)c3cc4cc5cc(C)ccc5nc4s3)CC2)cc1 | – | – | – | – | ·
CCCCN(C(=O)c1cc(S(=O)(=O)N2CCOCC2)ccc1F)c1c(N)n(CCCC)c(=O)[nH]c1=O | – | – | · | · | ·
CCN(CC)CCN1C(=O)C(=O)/C(=C(/O)c2c(C)[nH]c(C(=O)OC)c2C)C1c1ccc(C)o1 (centres undefined) | – | – | ? | 35µM | –
C[C@@H]1C=C(C(=O)O)O[C@H](OCc2ccc(CO)cc2)C1 | – | – | – | – | –
